Experimental data: PubChem BioAssay AID588342 (National Center for Advancing Translational Sciences (NCATS), 2011)
Screen size: about 360,000 compounds; about 25,000 (6.9%) were called active. About 9% were inconclusive and are not listed. The call rests on the fitted dose curve; in most records, active means well fitted inhibition curve with a large enough effect; inconclusive means small, poorly fitted or top-dose-only effect; inactive means flat fitted curve, though single readings scatter. The list comes from a sample in which actives are over-represented; it also holds similar structures and randomly drawn compounds. A call without a number means that no potency is given here.

Each compound was assayed against Luciferin 4-monooxygenase (Photinus pyralis) (UniProt P08659) (assay: qHTS profiling assay for firefly luciferase inhibitor/activator using purifed enzyme and Km concentrations of substrates (counterscreen for miR-21 project)). Conditions: purified FLuc, luminescence inhibition; series mostly up to 57.5 µM.
Chain of Luciferin 4-monooxygenase (Photinus pyralis) (P08659 whole entry, looked up): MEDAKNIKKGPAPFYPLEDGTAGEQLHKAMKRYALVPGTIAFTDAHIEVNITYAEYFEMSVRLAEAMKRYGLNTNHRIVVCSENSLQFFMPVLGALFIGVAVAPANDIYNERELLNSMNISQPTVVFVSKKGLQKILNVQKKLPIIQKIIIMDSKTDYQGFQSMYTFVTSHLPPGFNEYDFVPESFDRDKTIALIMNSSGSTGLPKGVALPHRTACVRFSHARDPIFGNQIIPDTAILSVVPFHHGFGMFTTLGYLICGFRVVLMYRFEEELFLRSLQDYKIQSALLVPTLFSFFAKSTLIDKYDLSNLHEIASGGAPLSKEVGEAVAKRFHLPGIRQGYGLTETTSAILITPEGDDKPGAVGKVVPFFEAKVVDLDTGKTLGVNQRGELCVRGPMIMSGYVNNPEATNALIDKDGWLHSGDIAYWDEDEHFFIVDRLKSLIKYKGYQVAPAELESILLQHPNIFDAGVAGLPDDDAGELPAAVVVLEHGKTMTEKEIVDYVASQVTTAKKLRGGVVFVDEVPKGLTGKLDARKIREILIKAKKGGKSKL
Summary of the method: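 Biochemical qHTS of compounds, final roughly 60 µM downward over six points, against 10 nM purified firefly luciferase using Km concentrations of substrates (10 uM D-luciferin, 10 uM ATP) in Tris acetate pH 7.5 buffer; luminescence output.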
Further: nearly all actives have a fitted effect of over 55% in size.
Potency means the concentration at half of the fitted maximal effect.

Structure (SMILES)	Potency
O=C(O)c1ccc(NS(=O)(=O)c2ccc3c(c2)C(=O)c2cc(S(=O)(=O)Nc4ccc(C(=O)O)cc4)ccc2-3)cc1	23.9 µM (active)
O=C(OCC#CCSc1nnc(-c2ccncc2)o1)c1sc2ccccc2c1Cl	inactive
COc1cccc(Cn2cc(/C=N/NC(=O)c3cc(O)cc(O)c3)c3ccccc32)c1	26.9 µM (active)
O=C(O)COCC(=O)NCc1csc2ccc(Cl)cc12	inactive
CN(c1ccccc1)S(=O)(=O)c1cc(C(=O)Nc2nc3ccccc3[nH]2)ccc1Cl	inactive
Cc1nn(-c2ccc([N+](=O)[O-])cc2)c(N)c1-c1ccccc1	7.57 µM (active)
O=C(Nc1ccc2c(c1)OCO2)c1ccc(N2C(=O)c3ccccc3C2=O)cc1	inactive
O=C(NCCCn1ccnc1)c1cc2c(s1)CCCC2	inactive
COc1cccc(NC(=O)CN(C)CC(=O)Nc2ccc3c(c2)CCC3)c1	inactive
Cc1nc(SCC(=O)N2CCN(c3ccccc3)CC2)[nH]c(=O)c1C	inactive
COc1ccc2c(c1)C=C(C(=O)NCc1cc(Br)ccc1OC)CO2	inactive
Cc1ccsc1/C=C1\SC(N2CCOCC2)=NC1=O	10.7 µM (active)
CCOc1cccc(CC(=O)N2CCc3c([nH]c4ccccc34)C2c2ccc(F)cc2)c1OCC (stereo unspecified)	inactive
O=C(COC(=O)CCC(=O)c1cccs1)NCc1ccco1	inactive
O=C(NCc1ccccc1)c1cccc(NC(=O)N2CCSc3ncccc32)c1	inactive
CC(C)N(Cc1nnc(-c2ccc(Cl)cc2)o1)C(=O)C1=COCCO1	inactive
CSCCC(NC(=O)c1ccc(Cl)cc1Cl)C(=O)NNC(=O)c1csc(N2CCOCC2)n1 (stereo unspecified)	23.9 µM (active)
COc1ccc(CNC(=O)c2ccc(NC(=O)N3CC4CCCN4c4ccccc43)cc2)cc1 (stereo unspecified)	inactive
Cc1ccc(NC(=O)CN2CCc3ccccc3C2)cc1C	inactive
C=CCNc1scc(-c2ccccc2)[n+]1CC=C	inactive
Cc1cccc(N(CC(=O)Nc2ccc(-c3nc4ccc(C)cc4s3)cc2)S(C)(=O)=O)c1	5.36 µM (active)
COc1ccccc1N1CC(C(=O)Nc2nnc(SCC(=O)NCC3CCCO3)s2)CC1=O (stereo unspecified)	inactive

Structure (SMILES)	Potency
Cc1ccccc1NC(=O)CSc1ccc2nnc(-c3ccccn3)n2n1	inactive
C=CCNC(=S)NNC(=O)COc1c(Cl)cc(Cl)cc1Cl	inactive
CCS(=O)(=O)Nc1cccc(-c2cc(-c3ccccc3)c3cc(C)ccc3n2)c1	inactive
Cc1ccccc1-n1nc(C)c2c1N=C1C(Cl)=CC(Cl)=CN1C2c1ccc(C(=O)O)cc1 (stereo unspecified)	inactive
O=C(CSc1nnc(-c2ccncc2)n1-c1ccccc1)Nc1ccc(Cl)c(Cl)c1	inactive
COc1ccc(N2CCN(c3nc(-c4ccccc4F)nc4ccccc34)CC2)cc1	inactive
CN(C(=O)CSc1nnc(-c2ccc(C(C)(C)C)cc2)n1C)C1CCS(=O)(=O)C1 (stereo unspecified)	15.1 µM (active)
Cc1ccccc1OCC(=O)Nc1ccc(N2CCN(C(=O)C(C)C)CC2)c(Cl)c1	inactive
CCOc1ccc(NC(=O)N(CCC(C)C)C(C)c2ccco2)cc1 (stereo unspecified)	inactive
Cc1ccc(-c2nn(-c3cccc(F)c3)cc2CNCCc2ccncc2)o1	15.1 µM (active)
CCOC(=O)CCCNC(=O)COC(=O)/C=C/c1ccc2c(c1)OCO2	inactive
O=C(/C(=C/c1cccc(Cl)c1)c1nc2ccccc2[nH]1)c1ccccc1	inactive
O=C(CC(=O)N/N=C\c1cccc(Cl)c1Cl)NCc1ccccc1	inactive
CC1(NC(=O)CCS(=O)(=O)c2ccc(Cl)cc2)CCS(=O)(=O)C1 (stereo unspecified)	inactive
CCOC(=O)C1(Cc2ccccc2C)CCCN(C(=O)c2ccc(COC)o2)C1 (stereo unspecified)	21.3 µM (active)
Cc1ccc(NC(=O)CSc2nc3c([nH]c4ccccc43)c(=O)n2-c2ccccc2)cc1Cl	inactive
CC(=O)n1c(C=Nc2ccccc2)c(O)c2ccccc21	16.9 µM (active)
CCOc1ccc(CC(=O)Nc2ccc(S(=O)(=O)Nc3cc(C)on3)cc2)cc1OCC	inactive
Cc1oc2ncnc(N3CCOCC3)c2c1C(=O)NCCc1ccccc1	inactive
COc1cc(OC)cc(C(=O)NCCSCc2ccc(Cl)cc2)c1	inactive
O=C(Nc1cccc([N+](=O)[O-])c1)Nn1cnnc1	inactive
O=S(=O)(Cc1nnnn1-c1ccccc1)c1ccccc1	inactive

Structure (SMILES)	Potency
CCCn1nc(NC(=O)C(C)C)c2cc3cc(OC)ccc3nc21	inactive
CCOC(=O)c1ccc(NC(=O)CSc2nc3c([nH]c4ccccc43)c(=O)n2C)cc1	inactive
Cc1nc2sccn2c(=O)c1S(=O)(=O)NCCc1ccccc1	inactive
O=C(Nc1nc2ccc([N+](=O)[O-])cc2s1)c1ccncc1	1.07 µM (active)
Cc1ccc(OCCOc2cccc(/C=N/NC(N)=O)c2)cc1	inactive
Cc1ccc(NC(=O)COC(=O)CN2CCCCCC2=O)c(C)c1	inactive
CSc1nc(-c2ccc(F)cc2)nc2c1Cc1c(CO)cnc(C)c1O2	inactive
CNC(=O)c1csc(-c2ccccc2)n1	inactive
Cc1nnc2n1N=C(c1ccccc1)CS2	inactive
CCOc1ccc(C(=O)Nc2ccc(S(=O)(=O)Nc3cc(C)on3)cc2)cc1	16.9 µM (active)
CC(C)c1ccc(/C=C/C(=O)NNC(=O)c2cccnc2)cc1	12 µM (active)
Cc1ccc(NC(=O)c2cc(-c3ccccc3O)n[nH]2)cc1C	inactive
O=C(NCc1ccco1)C(=O)c1cn(CC(=O)N2CCCCCC2)c2ccccc12	inactive
Cc1c(-c2cccc(NC(=O)C(C)(C)C)c2)nc2ncccn12	inactive
Cc1ccc(CNS(=O)(=O)c2ccc(-c3cc(C(F)(F)F)on3)s2)cc1	inactive
Cc1cc[n+](-c2[nH]c(=O)sc2/C=N/NC(=O)c2ccccc2[O-])cc1C	inactive
COc1ccc(NC(=O)CN(C)C(=O)CNC(=O)C2CCCCC2)cc1	inactive
Cc1ccc(/C=C2\SC(=S)N(CCC(=O)Nc3ccc(O)cc3)C2=O)cc1	inactive
COc1ccc(CNC(=O)c2ccc(NS(=O)(=O)c3ccc4[nH]c(=O)[nH]c4c3)cc2)cc1OC	inactive
CCOC(=O)CNC(=O)CSc1nc2cccnc2n1CC	inactive
O=C(NC1CCN(S(=O)(=O)c2ccc(F)cc2)CC1)c1ccccc1	inactive
COc1ccc(OC)c(/C=N/NC(=O)CSc2nnc(C)n2-c2ccccc2)c1	inactive
